Source: PubChem (National Center for Advancing Translational Sciences (NCATS))
The list is not random: actives were taken first. Their share in the collection is about 2.6%.
Cruzain inh Det: blocks cruzain activity in presence of Triton detergent. P25779. purified cruzain, Z-FR-AMC fluorescence, 0.01% Triton. Potency, µM, hits mostly inhibitors. 200,000 compounds, 0.43% hits. AID 1478; further: nearly all actives have a fitted effect of over 40% in size
Target sequence (P25779 123-467 limits assumed): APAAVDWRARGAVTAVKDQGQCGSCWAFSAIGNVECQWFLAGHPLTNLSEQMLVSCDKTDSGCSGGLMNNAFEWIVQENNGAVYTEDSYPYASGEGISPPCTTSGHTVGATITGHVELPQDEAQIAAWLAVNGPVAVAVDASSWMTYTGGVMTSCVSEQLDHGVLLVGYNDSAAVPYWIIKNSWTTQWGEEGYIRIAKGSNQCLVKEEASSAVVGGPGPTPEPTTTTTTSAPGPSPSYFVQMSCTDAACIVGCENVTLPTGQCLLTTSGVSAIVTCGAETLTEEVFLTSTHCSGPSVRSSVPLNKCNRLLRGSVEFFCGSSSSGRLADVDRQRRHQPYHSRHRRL
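Purified cruzain (1.5 nM final) was preincubated with compounds for 15 min at room temperature in 100 mM sodium acetate pH 5.5, 5 mM DTT, 0.01% Triton X-100. Reaction started with 2 uM Z-FR-AMC; AMC fluorescence change over 60 s gave activity.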
Cruzain noTriton: blocks cruzain activity in detergent-free assay; P25779; purified cruzain, Z-FR-AMC fluorescence, no detergent; Potency, µM, hits mostly inhibitors; 200,000 compounds, 2.3% hits; further: nearly all actives have a fitted effect of over 40% in size
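Detergent-free condition (0.00005% Triton X-100) in acetate buffer pH 5.5 with DTT. 1.5 nM enzyme and compound were pre-mixed 15 min, then 2 uM Z-FR-AMC substrate added; reaction progress from fluorescence change between first and third reads (60 s).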
A number is an active result. The call rests on the fitted dose curve; in most records, active means well fitted curve in the direction sought with a large enough effect; inconclusive means small, poorly fitted or top-dose-only effect, or another doubt; inactive means no such curve, though single readings can be large; an effect the other way counts as inactive or inconclusive.

For COc1cc(OC)cc(C(=O)N/N=C/c2ccc(OC)c(COc3ccc4ccccc4c3)c2)c1 the results were Cruzain inh Det inactive and Cruzain noTriton 7.94µM.
CCCOc1ccc(-c2nc(C#N)c(N3CCN(C)CC3)o2)cc1 was read as Cruzain inh Det inactive and Cruzain noTriton inactive.
O=C(Nc1nc2cc(Cl)ccc2s1)C1CCCN(S(=O)(=O)c2cccc3cccnc23)C1 (configuration not stated) was read as Cruzain inh Det inactive and Cruzain noTriton 25.1µM.
`CCc1ccc(NC(=O)CC(NCc2cccnc2)C(=O)O)cc1` (configuration not stated) gave Cruzain inh Det inactive and Cruzain noTriton inactive.
Screening COCCn1c(C)cc(O)c(C(c2ccc(Cl)cc2)N2CCN(c3ccccc3)CC2)c1=O (configuration not stated) returned Cruzain inh Det inactive and Cruzain noTriton inactive.
For CCSc1nnc2c(n1)OC=Nc1ccc(Br)cc1-2 the results were Cruzain inh Det inactive and Cruzain noTriton inactive.
COc1cccc(CNC(=O)CCn2cccn2)c1 was read as Cruzain inh Det inactive and Cruzain noTriton inactive.
COCCNC(=O)CCCn1c(=O)c2ccccc2n(CC(=O)NCCC2=CCCCC2)c1=O was read as Cruzain inh Det inactive and Cruzain noTriton inactive.
Cc1cc(/C=C(\C#N)c2nc3ccccc3[nH]2)c(C)n1C was read as Cruzain inh Det inactive and Cruzain noTriton inconclusive.
For CCc1nonc1NC(=O)c1oc2cc(C)c(C)cc2c1C the results were Cruzain inh Det inactive and Cruzain noTriton inactive.
Screening Cc1nc(NC(=O)c2ccc(Cl)cc2)sc1-c1csc(Nc2cccc(F)c2)n1 returned Cruzain inh Det inactive and Cruzain noTriton 10µM.
O=C(Nc1nc(-c2ccc(Cl)s2)cs1)c1cccs1 was read as Cruzain inh Det inactive and Cruzain noTriton inconclusive.
Screening O=C1CCC/C(=N/NC(=O)c2ccc(CN3c4cccc5cccc(c45)S3(=O)=O)cc2)C1 returned Cruzain inh Det inactive and Cruzain noTriton inactive.
For N#Cc1nc(-c2cccc3ccccc23)oc1NCCN1CCCCC1 the results were Cruzain inh Det 28µM and Cruzain noTriton inactive.
O=C(O)CCC[C@H](O)\C=C/C=C/C=C/[C@H](O)C/C=C\CCCCCO was read as Cruzain inh Det inactive and Cruzain noTriton inactive.
Screening CC1=NOC(=O)/C1=C\c1ccc(-c2cccc(Cl)c2)o1 returned Cruzain inh Det inactive and Cruzain noTriton inconclusive.
Screening COc1ccccc1Nc1nc(-c2sc(NC(=O)c3cccc(Cl)c3)nc2C)cs1 returned Cruzain inh Det inactive and Cruzain noTriton 7.9µM.
Screening COc1ccc(Nc2nc(-c3sc(NC(C)=O)nc3C)cs2)cc1 returned Cruzain inh Det inactive and Cruzain noTriton inactive.
`Cc1ccc(C(=O)C(OC(=O)CNS(=O)(=O)c2ccccc2)c2ccccc2)cc1` (configuration not stated) gave Cruzain inh Det inconclusive and Cruzain noTriton 31.6µM.
Screening O=C(NC(Cc1ccccc1)c1nc2ccccc2[nH]1)c1ccc(Cl)c([N+](=O)[O-])c1 (configuration not stated) returned Cruzain inh Det inactive and Cruzain noTriton inactive.
Cn1c(CCNC(=O)C(C)(C)C)nc2ccccc21 was read as Cruzain inh Det inactive and Cruzain noTriton inactive.
For Cc1cccc(C)c1OCc1nc2c3cnn(-c4ccccc4F)c3ncn2n1 the results were Cruzain inh Det inactive and Cruzain noTriton inactive.
COc1ccc(-c2cc(C(=O)N/N=C/c3sccc3C)c3ccccc3n2)c(OC)c1 was read as Cruzain inh Det inactive and Cruzain noTriton inconclusive.
N#C/C(=C\c1cccc(Oc2ccc(C(F)(F)F)cc2[N+](=O)[O-])c1)c1nc2ccccc2[nH]1 was read as Cruzain inh Det inactive and Cruzain noTriton inactive.
Cc1ccc(/C=C2\SC(=S)N(Cc3ccccc3)C2=O)o1 was read as Cruzain inh Det inactive and Cruzain noTriton inconclusive.
For COc1ccc(C(=O)Nc2oc(-c3ccccc3)c(-c3ccccc3)c2C#N)cc1OC the results were Cruzain inh Det inactive and Cruzain noTriton inactive.
Screening COc1ccc(-c2noc(-c3ccccc3OCC(=O)Nc3ccc(C(C)=O)cc3)n2)cc1 returned Cruzain inh Det inactive and Cruzain noTriton inactive.
For CSC1=NSC2=NC(=O)/C(=C\c3coc4ccccc4c3=O)C(=N)N12 the results were Cruzain inh Det inactive and Cruzain noTriton inconclusive.
Screening CC(=O)c1sc(N/N=C\c2cccc(Br)c2)nc1C returned Cruzain inh Det 13µM and Cruzain noTriton 0.2µM.
Screening Cc1ccc(C)c(NC(=O)c2cnc3sc(N4CCOCC4)nn3c2=O)c1 returned Cruzain inh Det inactive and Cruzain noTriton inactive.
O=[N+]([O-])c1cc(/C=N/N2CCN(C3c4ccccc4-c4ccccc43)CC2)ccc1Cl was read as Cruzain inh Det inactive and Cruzain noTriton 13µM.
For CCc1c(C)sc2c1CCN(C(=O)Nc1ccccc1C(F)(F)F)C2c1ccccc1 (configuration not stated) the results were Cruzain inh Det inactive and Cruzain noTriton inactive.
Cc1cc(F)ccc1NC(=O)CCS(=O)(=O)c1cc2c(cc1C)NC(=O)CO2 was read as Cruzain inh Det inactive and Cruzain noTriton inactive.
O=C(Cn1c(=O)nc(-c2ccccc2)c2ccccc21)Nc1ccc(Cl)cc1F was read as Cruzain inh Det inactive and Cruzain noTriton inactive.
For Cc1nc2scc(C)n2c(=O)c1S(=O)(=O)Nc1cccc(C(F)(F)F)c1 the results were Cruzain inh Det inactive and Cruzain noTriton inactive.
For CCc1ccccc1Nc1nn2c(=O)c3ccc(C(=O)Nc4ccc(OC)cc4)cc3nc2s1 the results were Cruzain inh Det inactive and Cruzain noTriton inactive.
For COC(=O)c1ccc(C2c3c(-c4ccc(Br)cc4)n[nH]c3C(=O)N2c2ccc(Cl)cc2)cc1 (configuration not stated) the results were Cruzain inh Det inactive and Cruzain noTriton 16µM.
Screening Cc1nc(N)sc1-c1csc(Nc2ccccn2)n1 returned Cruzain inh Det inconclusive and Cruzain noTriton 12.6µM.
`Oc1ccc(Nc2nc(-c3cccs3)cs2)cc1` gave Cruzain inh Det inactive and Cruzain noTriton inactive.
Screening CCCN(C(=O)C1CCN(S(=O)(=O)c2c(C)noc2/C=C/c2ccc(C)cc2)CC1)c1ccccc1F returned Cruzain inh Det inactive and Cruzain noTriton inactive.
COc1ccc(C)cc1NC(=O)C1CCN(S(=O)(=O)c2ccc3[nH]c4c(c3c2)CCCCC4)CC1 was read as Cruzain inh Det inactive and Cruzain noTriton 15.8µM.
COc1cc2ccccc2cc1C(=O)Nc1ccc2oc(-c3ccc(Cl)cc3)nc2c1 was read as Cruzain inh Det inactive and Cruzain noTriton inactive.
COCCCn1c(=N)c(C(=O)NC2CCCC2)cc2c(=O)n3cccc(C)c3nc21 was read as Cruzain inh Det inactive and Cruzain noTriton inconclusive.
`O=c1oc2c(CN3CCOCC3)c(O)ccc2c2ccccc12` gave Cruzain inh Det inactive and Cruzain noTriton inactive.
Screening CCOC(=O)c1cc([N+](=O)[O-])sc1NC(=O)c1ccc(S(=O)(=O)N2CC3(C)CC2CC(C)(C)C3)cc1 (configuration not stated) returned Cruzain inh Det inactive and Cruzain noTriton 3.98µM.
`COc1ccc(CNC(=O)C2CCN(c3nc4ccccc4[nH]3)CC2)c(OC)c1` gave Cruzain inh Det inactive and Cruzain noTriton inactive.
For CC(C)C(c1nnnn1C1CCCC1)N1CCc2ccccc21 (configuration not stated) the results were Cruzain inh Det inactive and Cruzain noTriton inactive.
For Cc1ccc(NC(=O)C2CCN(S(=O)(=O)c3ccc4[nH]c5c(c4c3)CCCCC5)CC2)cc1 the results were Cruzain inh Det inactive and Cruzain noTriton 12.6µM.
